Values without a mark were called inactive. A call without a number means that no potency is given here. Calls of active or inactive are those of the source. The call rests on the fitted dose curve; in most records, active means well fitted curve in the direction sought with a large enough effect in the repeat runs; inconclusive means weak or mixed curves; inactive means flat fitted curve, though single readings scatter.
Assay: qHTS assay to test for compound auto fluorescence at 590 nm (red) in HepG2 cells (AID 720674)
Details: HepG2 autofluorescence, red 540/590 nm, 1 h; series mostly up to 91.3 µM
Excerpt: U.S. Tox21 Program National Center for Advancing Translational Sciences [NCATS] NIH Chemical Genomics Center [NCGC] U.S. Environmental Protection Agency [EPA] National Institutes of Environmental Health Sciences [NIEHS] National Toxicology Program [NTP] U.S. Food and Drug Administration [FDA] Tox21 Assay Overview: Compound auto fluorescence often interferes with screening of the compound library against various biological targets and signaling pathways. Some of these compounds may have fluorophoric properties. Such properties may interfere with the assay outputs resulting in false positives and/or negatives. To decrease such complications and ensure the compound activities are relevant in terms of biological response, the Tox21 10K compound library was screened for auto fluorescence. From the fluorophores used as reporter signals in our screening assays, the auto fluorescence equivalencies of compounds against three fluorophores have been evaluated: Triamterene, Fluorescein and Rose Bengal sodium for blue, green and red fluorescence, respectively. The fluorescence intensities were measured using Excitation/Emission wavelengths at 405/460nm, 485/535nm and 540/590nm for blue, green and red labels, respectively. This assay includes the red fluorescence data.
Tox21 Assay Protocol Summary: 2,000 HepG2 cells in 5 uL of culture medium (MEM containing 10% FBS) per well were dispensed into black wall/clear bottom 1536-well plates using a Multidrop Combi Dispenser (ThermoFisher Scientific, Waltham, MA). The assay plates were incubated overnight at 37 C to allow cell attachment to the well bottom, followed by the transfer of 23 nL compound or DMSO vehicle by a pintool work station (Kalypsys , San Diego, CA). After the assay plates were incubated for 1 hr at 37 C and 5% CO2, fluorescence intensities in the assay plates were measured by an Envision (PerkinElmer, Shelton, CT) plate reader using three labels for measuring blue, green and red fluorescence at […] 460, 535 and 590 nm respectively.

SMILES	Potency	fluorescence, relative to Rose Bengal
CC(C)(C)Cl	inactive	–
c1ccc(C(O[C@H]2CCCN(CCc3ccc4c(c3)OCO4)C2)c2ccccc2)cc1	inactive	–
CC(C)Nc1ccc(NC(C)C)c2c1C(=O)c1ccccc1C2=O	inactive	–
O=C(O)c1ccccc1Cl	inactive	–
CC(=O)[O][Al]	inactive	–
CCCCCCCCCCCCCCCCOS(=O)(=O)O	inactive	–
CCC(C)c1cc(C(C)(C)C)c(O)c(C(C)(C)C)c1 (stereo not given)	inactive	–
O=S(=O)(Oc1ccc(Cl)cc1)c1ccccc1	inactive	–
O=C1[C@H]2CCCC[C@H]2C(=O)N1CCCCN1CCN(c2nsc3ccccc23)CC1	inactive	–
NCCCN1CCOCC1	inactive	–
Clc1ccc(Cn2c(CN3CCCC3)nc3ccccc32)cc1	–	-0.15% [at 18.6 µM]
O=C(Cl)c1cc(C(=O)Cl)cc(C(=O)Cl)c1	inactive	–
CCO[Si](CCCCl)(OCC)OCC	inactive	–
CCCCCCCCCOS(=O)(=O)O	inactive	–
O=C(OCCc1ccccc1)c1ccccc1	inactive	–
CCCn1cnc2c1c(=O)n(CCCCC(C)=O)c(=O)n2C	inactive	–
CCCCc1nc2cccnc2n1Cc1ccc(-c2ccccc2-c2nnn[nH]2)cc1	inactive	–
Nc1cccc(S(=O)(=O)c2cccc(N)c2)c1	inactive	–
CN(Cc1ccc(C(C)(C)C)cc1)Cc1cccc2ccccc12	inactive	–
NCC(=O)CCC(=O)O	inactive	–

SMILES	Potency	fluorescence, relative to Rose Bengal
C[Si](C)(CCCN)O[Si](C)(C)CCCN	inactive	–
CCOC(=O)COC(=O)c1cc(Oc2ccc(C(F)(F)F)cc2Cl)ccc1[N+](=O)[O-]	inactive	–
CC(C)OC(=O)C(C)N(C(=O)c1ccccc1)c1ccc(F)c(Cl)c1 (stereo not given)	inactive	–
COC(=O)c1ccc(I)cc1S(=O)(=O)NC(=O)Nc1nc(C)nc(OC)n1	inactive	–
CCc1cc(C2=C(C(=O)O)N(c3ccccc3C(F)(F)F)S(=O)(=O)c3ccccc32)cc2c1OCO2	inactive	–
S=C([S-])NCCNC(=S)[S-].[Mn+2]	inactive	–
CCOC(=O)C(F)(F)F	inactive	–
C1CCCNCCC1	inactive	–
O=C1OC(=O)C2C3C=CC(C3)C12 (stereo not given)	inactive	–
Nc1c(CC(=O)O)cccc1C(=O)c1ccc(Br)cc1	inactive	–
CC(=O)NO	inactive	–
Nc1ccc(S(=O)(=O)Nc2ccccc2)cc1	inactive	–
CC1=CC=C(C(C)C)CC1	inactive	–
NCC(=O)O	inactive	–
OC(CN1CCC(Cc2ccc(F)cc2)CC1)c1ccc(Cl)cc1 (stereo not given)	inactive	–
Nc1ncn([C@H]2C[C@H](O)[C@@H](CO)O2)c(=O)n1	inactive	–
NC(N)=NCCC[C@H](N)C(=O)O	inactive	–
O=C(OCCCCCCOC(=O)c1ccccc1)c1ccccc1	inactive	–
COc1cc(Cl)ccc1Oc1ccc(Cl)cc1Cl	inactive	–
CCOc1ccc(O)cc1	inactive	–
